The source made the active and inactive calls. The calls were made as follows: active = hit-call score of the fitted dose curve at least 0.9, where 1 is the maximum; inactive = score below 0.9.
What was measured:
Details in all cases: mRNA level, 48 h; actives raise or lower the signal
[1] = read-out: Cytochrome P450 7A1 (Homo sapiens) (UniProt P22680); assay: LTEA_HepaRG_CYP7A1: Life Technologies and Expression Analysis (LTEA) Assay for Cytochrome P450 7A1 (CYP7A1) using HepaRG (AID 2283496)
How it was run: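 Using 0.5% DMSO as vehicle and baseline, chemicals were tested in duplicate over an 8-point range from 100 uM on HepaRG cells for 48 h; qRT-PCR signals were normalised to ACTB, GAPDH and POLR2A.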

[2] = read-out: Glutathione S-Transferase (GSTA2), GSTA2 (gene 2939); assay: LTEA_HepaRG_GSTA2: Life Technologies and Expression Analysis (LTEA) Assay for Glutathione S-Transferase (GSTA2) using HepaRG (AID 2283497)
How it was run: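 GSTA2 transcript levels came from Fluidigm TaqMan qRT-PCR normalized to three housekeeping genes, fitted in both directions against DMSO. HepaRG cultures received chemicals for 48 h in serum-free induction medium (0.5% DMSO), 8 half-log concentrations up to 100 uM, duplicate.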

[3] = read-out: Glutamate-cysteine ligase catalytic (GCLC), GCLC (gene 2729); assay: LTEA_HepaRG_GCLC: Life Technologies and Expression Analysis (LTEA) Assay for Glutamate-cysteine ligase catalytic (GCLC) using HepaRG (AID 2283498)
How it was run: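 Expression by TaqMan qRT-PCR, normalized to three housekeeping genes (ACTB, GAPDH, POLR2A), with up- or down-regulation fitted against DMSO. HepaRG cells dosed in duplicate for 48 h with 8 half-log concentrations up to 100 uM, vehicle 0.5% DMSO.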

[4] = read-out: growth arrest and DNA damage 45 (GADD45G), GADD45G (gene 10912); assay: LTEA_HepaRG_GADD45G: Life Technologies and Expression Analysis (LTEA) Assay for growth arrest and DNA damage 45 (GADD45G) using HepaRG (AID 2283499)
How it was run: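 Differentiated human HepaRG cells, 48 h post-plating, exposed 48 h in serum-free induction medium to 8 half-log concentrations (top 100 uM, 0.5% DMSO) in duplicate. GADD45G mRNA measured by Fluidigm TaqMan qRT-PCR, normalized to ACTB, GAPDH, POLR2A; bidirectional fit versus DMSO.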

[5] = read-out: Glutamate-cysteine ligase regulatory (GCLM), GCLM (gene 2730); assay: LTEA_HepaRG_GCLM: Life Technologies and Expression Analysis (LTEA) Assay for Glutamate-cysteine ligase regulatory (GCLM) using HepaRG (AID 2283500)
How it was run: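 In this multiplexed HepaRG gene-expression assay, GCLM mRNA change after 48 h treatment (8 concentrations, max 100 uM) was scored against DMSO by bidirectional curve fitting.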

[6] = read-out: Glutathione S-transferase M3 (GSTM3), GSTM3 (gene 2947); assay: LTEA_HepaRG_GSTM3: Life Technologies and Expression Analysis (LTEA) Assay for Glutathione S-transferase M3 (GSTM3) using HepaRG (AID 2283501)
How it was run: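 Differentiated human HepaRG cells were exposed in duplicate for 48 h in serum-free induction medium, 8 points from 100 uM top in half-log steps, 0.5% DMSO. GSTM3 mRNA was measured by TaqMan qRT-PCR, normalized to ACTB, GAPDH and POLR2A; bidirectional fit versus DMSO.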

[7] = read-out: 3-Hydroxy-3-Methylglutaryl-CoA Synthase 2 (HMGCS2), HMGCS2 (gene 3158); assay: LTEA_HepaRG_HMGCS2: Life Technologies and Expression Analysis (LTEA) Assay for 3-Hydroxy-3-Methylglutaryl-CoA Synthase 2 (HMGCS2) using HepaRG (AID 2283504)
How it was run: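 Human HepaRG cells in serum-free induction medium were exposed in duplicate for 48 h to 8-point half-log series from 100 uM top in 0.5% DMSO. HMGCS2 mRNA measured by TaqMan qRT-PCR, normalised to ACTB, GAPDH, POLR2A; bidirectional fit versus DMSO.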

[8] = read-out: HGF (gene 3082); assay: LTEA_HepaRG_HGF: Life Technologies and Expression Analysis (LTEA) Assay for Hepatocyte Growth Facto (HGF) using HepaRG (AID 2283505)
How it was run: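 Differentiated HepaRG cells in serum-free induction medium exposed 48 h in duplicate, 8 half-log concentrations from 100 uM in 0.5% DMSO. HGF mRNA by qRT-PCR, normalised to ACTB, GAPDH, POLR2A; bidirectional fitting.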

[9] = read-out: Insulin Like Growth Factor 1 (IGF1), IGF1 (gene 3479); assay: LTEA_HepaRG_IGF1: Life Technologies and Expression Analysis (LTEA) Assay for Insulin Like Growth Factor 1 (IGF1) using HepaRG (AID 2283506)
How it was run: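 Endpoint: IGF1 mRNA change by qRT-PCR, housekeeping-normalized, fitted bidirectionally relative to 0.5% DMSO vehicle. Human HepaRG cells were treated 48 h in serum-free induction medium, eight half-log concentrations topping at 100 uM.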

[10] = read-out: Intercellular Adhesion Molecule 1 (ICAM1), ICAM1 (gene 3383); assay: LTEA_HepaRG_ICAM1: Life Technologies and Expression Analysis (LTEA) Assay for Intercellular Adhesion Molecule 1 (ICAM1) using HepaRG (AID 2283507)
How it was run: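 Differentiated human HepaRG cells in serum-free induction medium exposed 48 h in duplicate to 8 half-log concentrations (top 100 uM, 0.5% DMSO). ICAM1 mRNA quantified by TaqMan qRT-PCR, normalized to ACTB, GAPDH and POLR2A; bidirectional fitting versus DMSO.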

[11] = read-out: Insulin-like growth factor-binding protein 1 (IGFBP1), IGFBP1 (gene 3484); assay: LTEA_HepaRG_IGFBP1: Life Technologies and Expression Analysis (LTEA) Assay for Insulin-like growth factor-binding protein 1 (IGFBP1) using HepaRG (AID 2283508)
How it was run: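 HepaRG cells, plated 48 h then switched to serum-free induction medium, exposed in duplicate for 48 h to 8-point half-log series from 100 uM in 0.5% DMSO. mRNA measured by qRT-PCR, normalized to ACTB/GAPDH/POLR2A; bidirectional fit versus DMSO.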

[12] = read-out: Interleukin 6 (IL6), IL6 (gene 3569); assay: LTEA_HepaRG_IL6: Life Technologies and Expression Analysis (LTEA) Assay for Interleukin 6 (IL6) using HepaRG (AID 2283509)
How it was run: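 Transcript levels, normalized to three housekeeping genes, were quantified by qRT-PCR after 48 h chemical treatment of HepaRG cells. Eight-point half-log series from 100 uM in 0.5% DMSO, duplicates. Fitted both directions against DMSO baseline.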

[13] = read-out: Interleukin 6 Receptor (IL6R), IL6R (gene 3570); assay: LTEA_HepaRG_IL6R: Life Technologies and Expression Analysis (LTEA) Assay for Interleukin 6 Receptor (IL6R) using HepaRG (AID 2283510)
How it was run: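 In this HepaRG screen, test chemicals act on cells for 48 h at up to 100 uM (eight half-log points, duplicate wells). IL6R expression is quantified by qRT-PCR after normalization to ACTB, GAPDH and POLR2A, with DMSO as baseline.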

[14] = read-out: Potassium channel subfamily K member 1 (KCNK1), KCNK1 (gene 3775); assay: LTEA_HepaRG_KCNK1: Life Technologies and Expression Analysis (LTEA) Assay for Potassium channel subfamily K member 1 (KCNK1) using HepaRG (AID 2283511)
How it was run: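 KCNK1 transcript measured by TaqMan qRT-PCR against three housekeeping genes, after HepaRG cells were treated 48 h with eight half-log concentrations (top 100 uM, 0.5% DMSO). Curves fitted bidirectionally relative to vehicle.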

[15] = read-out: Keratin 19 (KRT19), KRT19 (gene 3880); assay: LTEA_HepaRG_KRT19: Life Technologies and Expression Analysis (LTEA) Assay for Keratin 19 (KRT19) using HepaRG (AID 2283512)
How it was run: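 Differentiated HepaRG cells in serum-free induction medium, exposed 48 h in duplicate to 8 half-log concentrations up to 100 uM in 0.5% DMSO. KRT19 mRNA by qRT-PCR, normalized to ACTB, GAPDH, POLR2A; bidirectional fit vs DMSO.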

[16] = read-out: Lipase C (LIPC), LIPC (gene 3990); assay: LTEA_HepaRG_LIPC: Life Technologies and Expression Analysis (LTEA) Assay for Lipase C (LIPC) using HepaRG (AID 2283514)
How it was run: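 LIPC expression was quantified by qRT-PCR against three housekeeping genes (ACTB, GAPDH, POLR2A). Differentiated human HepaRG cells received eight half-log doses (top 100 uM, 0.5% DMSO) in duplicate for 48 h; fitting bidirectional relative to DMSO.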

[17] = read-out: Lipoprotein lipase (LPL), LPL (gene 4023); assay: LTEA_HepaRG_LPL: Life Technologies and Expression Analysis (LTEA) Assay for Lipoprotein lipase (LPL) using HepaRG (AID 2283515)
How it was run: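 LPL transcript levels quantified by TaqMan qRT-PCR against three housekeeping genes after 48 h chemical treatment of HepaRG cells. Eight-point half-log series from 100 uM in 0.5% DMSO, tested in duplicate; bidirectional fitting versus vehicle.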

[18] = read-out: Heat shock 70 kDa protein 1 (HSPA1A), gene 3303; assay: LTEA_HepaRG_HSPA1A: Life Technologies and Expression Analysis (LTEA) Assay for Heat shock 70 kDa protein 1 (HSPA1A) using HepaRG (AID 2283502)
How it was run: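 An oxidative-stress marker readout: HepaRG cells treated 48 h in duplicate with an eight-point series (highest 100 uM) had HSPA1A mRNA quantified by TaqMan qRT-PCR. Activity was fitted in both directions using 0.5% DMSO as baseline.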

[19] = read-out: JUN Transcription Factor, JUN (gene 3725); assay: LTEA_HepaRG_JUN: Life Technologies and Expression Analysis (LTEA) Assay for JUN Transcription Factor using HepaRG (AID 2283513)
How it was run: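 Gene-expression endpoint: JUN mRNA (qRT-PCR, normalized to three reference genes) in HepaRG cultures treated 48 h with chemicals, duplicate wells, 100 uM maximum with half-log dilutions; bidirectional fitting relative to 0.5% DMSO.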

[20] = read-out: Hypoxia-inducible factor 1-alpha (Homo sapiens) (UniProt Q16665); assay: LTEA_HepaRG_HIF1A: Life Technologies and Expression Analysis (LTEA) Assay for Hypoxia-inducible factor 1 (HIF1A) Trancription factor using HepaRG (AID 2283503)
How it was run: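 Gain- or loss-of-signal HIF1A mRNA changes are fitted against a DMSO baseline. HepaRG cultures receive eight concentrations, highest 100 uM, for 48 h in serum-free induction medium with 0.5% DMSO.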

Measured: AC50

Hypoxia-inducible factor 1-alpha (Homo sapiens), sequence (Q16665 whole entry, looked up): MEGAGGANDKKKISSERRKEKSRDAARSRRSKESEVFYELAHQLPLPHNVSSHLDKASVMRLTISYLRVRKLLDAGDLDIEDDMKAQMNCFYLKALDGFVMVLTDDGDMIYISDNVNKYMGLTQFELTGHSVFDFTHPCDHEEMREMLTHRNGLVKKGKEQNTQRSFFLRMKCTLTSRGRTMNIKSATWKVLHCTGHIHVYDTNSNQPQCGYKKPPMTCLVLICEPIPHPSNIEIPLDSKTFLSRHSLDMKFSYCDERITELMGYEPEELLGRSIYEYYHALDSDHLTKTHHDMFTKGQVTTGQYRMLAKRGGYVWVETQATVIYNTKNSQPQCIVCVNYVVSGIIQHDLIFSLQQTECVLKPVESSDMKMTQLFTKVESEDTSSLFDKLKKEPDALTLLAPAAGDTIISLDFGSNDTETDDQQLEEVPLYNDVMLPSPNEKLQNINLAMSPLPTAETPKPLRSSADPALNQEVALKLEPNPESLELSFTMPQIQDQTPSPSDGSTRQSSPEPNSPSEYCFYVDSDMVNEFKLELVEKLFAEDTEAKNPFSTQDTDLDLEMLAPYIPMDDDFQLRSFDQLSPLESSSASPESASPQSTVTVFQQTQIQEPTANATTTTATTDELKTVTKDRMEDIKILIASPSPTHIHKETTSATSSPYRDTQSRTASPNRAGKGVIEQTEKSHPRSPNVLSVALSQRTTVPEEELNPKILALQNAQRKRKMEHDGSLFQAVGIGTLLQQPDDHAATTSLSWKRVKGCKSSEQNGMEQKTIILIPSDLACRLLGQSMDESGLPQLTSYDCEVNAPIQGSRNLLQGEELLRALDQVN

ClC1=C(Cl)C2(Cl)C3C(Cl)C=CC3C1(Cl)C2(Cl)Cl (stereo not given)
active: [1] 13.8 µM | [5] 32.1 µM | [9] 5.6 µM
inactive: [2] | [3] | [4] | [6] | [7] | [8] | [10] | [11] | [12] | [13] | [14] | [15] | [16] | [17]

CCCCCOC(=O)c1ccccc1C(=O)OCCCCC
inactive: [1] | [2] | [3] | [4] | [5] | [6] | [7] | [8] | [9] | [10] | [11] | [12] | [13] | [14] | [15] | [16] | [17]

c1ccc2c(c1)-c1cccc3cccc-2c13
inactive: [2] | [3] | [4] | [5] | [6] | [18] | [7] | [8] | [9] | [10] | [11] | [12] | [13] | [14] | [15] | [19] | [16] | [17]

OCCCl
inactive: [1] | [2] | [3] | [4] | [5] | [6] | [7] | [8] | [9] | [10] | [11] | [12] | [13] | [14] | [15] | [16] | [17]

CCC[CH2][Sn]([Cl])([CH2]CCC)[CH2]CCC
active: [2] 1.67 µM | [3] 50 µM | [4] 5.56 µM | [18] 2.27 µM | [7] 1.24 µM | [8] 50 µM | [9] 4.72 µM | [12] 2.73 µM | [13] 50 µM | [14] 2.85 µM | [15] 0.297 µM | [19] 3.32 µM | [16] 1.46 µM
inactive: [5] | [6] | [10] | [17]

OCCCBr
inactive: [1] | [2] | [3] | [4] | [5] | [6] | [7] | [8] | [9] | [10] | [11] | [12] | [13] | [14] | [15] | [16] | [17]

CN(C)[C@@H]1C(=O)C(C(N)=O)=C(O)[C@@]2(O)C(=O)C3=C(O)c4c(O)cccc4[C@@](C)(O)[C@H]3C[C@@H]12
inactive: [1] | [2] | [3] | [4] | [5] | [6] | [7] | [8] | [9] | [10] | [12] | [13] | [14] | [15] | [16] | [17]

CN(C)c1ccccc1
inactive: [1] | [2] | [3] | [4] | [5] | [6] | [20] | [7] | [8] | [9] | [10] | [12] | [13] | [14] | [15] | [16] | [17]

[O-][Cl+]O
inactive: [2] | [3] | [4] | [5] | [6] | [18] | [20] | [7] | [8] | [9] | [10] | [11] | [12] | [13] | [14] | [15] | [16] | [17]

CC(C)(C)OOC(=O)c1ccccc1
inactive: [1] | [2] | [3] | [4] | [5] | [6] | [7] | [8] | [9] | [10] | [11] | [12] | [13] | [14] | [15] | [16] | [17]

C[C@]12C=CC3=C4CCC(=O)C=C4CC[C@H]3[C@@H]1CC[C@@H]2O
active: [4] 60.9 µM | [5] 79 µM | [9] 55.6 µM | [12] 9.92 µM
inactive: [2] | [3] | [6] | [18] | [7] | [8] | [10] | [13] | [14] | [15] | [19] | [17]

CCC(C)c1ccc(O)cc1 (stereo not given)
active: [3] 0.397 µM
inactive: [1] | [2] | [4] | [5] | [6] | [7] | [8] | [9] | [10] | [11] | [12] | [13] | [14] | [15] | [19] | [16] | [17]

— PubChem BioAssay (EPA / NIEHS)
